For 16 molecules, Potency results are on record in PubChem BioAssay (Tox21).

A short description of experiment [1]: qHTS assay for identifying genotoxic compounds that show differential cytotoxicity against isogenic chicken DT40 cell lines with known DNA damage response pathways - wild type cell line (AID 743012). Note: nearly all actives have a fitted effect of over 60% in size. Note: potency is the fitted concentration of half-maximal effect. The essentials: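 Viability of DNA repair-proficient chicken DT40 cells was assessed by CellTiter-Glo luminescence following 40 h compound exposure at 37 C/5% CO2.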

A short description of experiment [2]: qHTS assay for identifying genotoxic compounds that show differential cytotoxicity against isogenic chicken DT40 cell lines with known DNA damage response pathways - Rad54/Ku70 mutant cell line (AID 743015). Note: nearly all actives have a fitted effect of over 60% in size. Note: potency is the fitted concentration of half-maximal effect. Background: In qHTS, concentration-response curves come from the screen itself.
A short description of experiment [3]: qHTS assay to identify small molecule antagonists of the androgen receptor (AR) signaling pathway - cell viability counter screen (AID 743033; note: nearly all actives have a fitted effect of over 45% in size).
The target in experiment [4] is Androgen receptor (Homo sapiens) (UniProt P10275). Nature of the experiment: qHTS assay to identify small molecule antagonists of the androgen receptor (AR) signaling pathway (AID 743035; active = well fitted inhibition curve with a large enough effect in the signal ratio in the repeat runs, not every such curve was filed as active; the % refers to the signal ratio). In a few lines: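 Reporter HEK293 cells were exposed to compounds and R1881 overnight (16 h, 37C); beta-lactamase activity was then quantified by FRET fluorescence.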
Sequence of Androgen receptor (Homo sapiens) (P10275 whole entry, looked up): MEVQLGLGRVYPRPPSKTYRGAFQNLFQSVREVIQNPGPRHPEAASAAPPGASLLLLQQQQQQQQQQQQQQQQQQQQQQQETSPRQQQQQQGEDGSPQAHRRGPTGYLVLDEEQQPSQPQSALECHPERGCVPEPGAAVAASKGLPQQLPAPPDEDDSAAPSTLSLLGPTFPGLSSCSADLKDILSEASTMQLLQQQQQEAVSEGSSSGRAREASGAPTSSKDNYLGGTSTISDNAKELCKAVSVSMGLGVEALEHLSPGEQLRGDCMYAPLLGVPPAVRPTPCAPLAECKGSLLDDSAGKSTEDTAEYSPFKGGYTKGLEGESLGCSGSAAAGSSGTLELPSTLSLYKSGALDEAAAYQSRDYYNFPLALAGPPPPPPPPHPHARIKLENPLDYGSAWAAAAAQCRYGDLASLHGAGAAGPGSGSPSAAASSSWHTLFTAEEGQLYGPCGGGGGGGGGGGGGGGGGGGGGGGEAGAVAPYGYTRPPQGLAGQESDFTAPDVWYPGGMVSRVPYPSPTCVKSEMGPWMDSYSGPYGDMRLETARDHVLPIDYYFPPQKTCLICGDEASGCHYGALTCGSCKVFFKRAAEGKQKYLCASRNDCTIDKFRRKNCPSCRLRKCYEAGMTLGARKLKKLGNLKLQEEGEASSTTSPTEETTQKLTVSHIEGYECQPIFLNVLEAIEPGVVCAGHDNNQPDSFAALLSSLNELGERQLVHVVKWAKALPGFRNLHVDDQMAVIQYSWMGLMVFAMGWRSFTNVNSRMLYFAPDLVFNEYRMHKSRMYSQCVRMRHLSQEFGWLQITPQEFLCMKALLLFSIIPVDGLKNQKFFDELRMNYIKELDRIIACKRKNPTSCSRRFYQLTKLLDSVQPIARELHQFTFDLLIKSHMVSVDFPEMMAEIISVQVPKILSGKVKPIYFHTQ
Experiment [5] has the same target. In words: qHTS assay to identify small molecule agonists of the androgen receptor (AR) signaling pathway (AID 743036; active = well fitted activation curve with a large enough effect in the signal ratio in the repeat runs, with a control signal flat, not every such curve was filed as active; the % refers to the signal ratio). In a few lines:
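Agonist activity was scored by beta-lactamase reporter fluorescence in stably transfected HEK293 cells exposed to compounds for 16 h at 37C and 5% CO2. Substrate loading took 2 h at room temperature.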

For experiment [6] the target is unchanged. Nature of the experiment: qHTS assay to identify small molecule agonists of the androgen receptor (AR) signaling pathway using the MDA cell line (AID 743040; note: nearly all actives have a fitted effect of over 20% in size). In a few lines: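 Luciferase agonist assay: 16 h compound exposure at 37C without CO2 in MDA-kb2 AR-luc cells, whose MMTV promoter responds to both AR and GR. Luminescence measured after 30 min room-temperature incubation with ONE-Glo.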

A short description of experiment [7]: qHTS assay to identify small molecule antagonists of the androgen receptor (AR) signaling pathway using the MDA cell line - cell viability counter screen (AID 743041; note: nearly all actives have a fitted effect of over 45% in size). The essentials:
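Viability read by CellTiter-Fluor fluorescence in the same wells as the antagonist screen, added after 15.5 h of a 16 h, 37C exposure. Human breast carcinoma MDA-kb2 AR-luc cells, compounds co-dosed with agonist R1881.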

Experiment [8] addresses Androgen receptor (Homo sapiens) (UniProt P10275). In words: qHTS assay to identify small molecule antagonists of the androgen receptor (AR) signaling pathway using the MDA cell line (AID 743042; note: nearly all actives have a fitted effect of over 55% in size). In a few lines:
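Antagonist mode: compounds plus R1881 agonist added to MDA-kb2 AR-luc cells, incubated 16 h at 37C. Luciferase reporter luminescence quantified, with multiplexed CellTiter-Fluor readout for cell viability.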

Experiment [9] can be described thus: qHTS assay to identify small molecule antagonists of the thyroid receptor (TR) signaling pathway (AID 743065). Note: nearly all actives have a fitted effect of over 55% in size. Note: potency is the fitted concentration of half-maximal effect. The essentials: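 Antagonism measured as loss of luciferase signal in GH3 cells stably carrying a TRE-luciferase reporter, co-treated with compound and T3 (1 nM final) for 23.5 h at 37 C. Viability was read in the same well by CellTiter-Fluor.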
Experiment [10] deals with thyroid hormone receptor (rat, GH3 cells). In words: qHTS assay to identify small molecule agonists of the thyroid receptor (TR) signaling pathway (AID 743066; calls by dose curve).
The nature of experiment [11]: qHTS assay to identify small molecule antagonists of the estrogen receptor alpha (ER-alpha) signaling pathway - cell viability counter screen (AID 743074; calls by dose curve;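 note: HEK293 cells carrying ER-alpha-UAS-bla reporter stimulated with 17beta-estradiol; nearly all actives have a fitted effect of over 45% in size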).
Experiment [12] can be described thus: qHTS assay to identify small molecule antagonists of the estrogen receptor alpha (ER-alpha) signaling pathway using the BG1 cell line - cell viability counter screen (AID 743081).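 Note: compound given together with 17beta-estradiol as the ER stimulus; nearly all actives have a fitted effect of over 45% in size.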 Note: potency is the fitted concentration of half-maximal effect.
For another experiment, the target named is Aromatase (Homo sapiens) (UniProt P11511). Nature of the experiment: qHTS assay to identify aromatase inhibitors (AID 743083). Note: nearly all actives have a fitted effect of over 55% in size. Note: potency is the fitted concentration of half-maximal effect.
Sequence of Aromatase (Homo sapiens) (P11511 whole entry, looked up): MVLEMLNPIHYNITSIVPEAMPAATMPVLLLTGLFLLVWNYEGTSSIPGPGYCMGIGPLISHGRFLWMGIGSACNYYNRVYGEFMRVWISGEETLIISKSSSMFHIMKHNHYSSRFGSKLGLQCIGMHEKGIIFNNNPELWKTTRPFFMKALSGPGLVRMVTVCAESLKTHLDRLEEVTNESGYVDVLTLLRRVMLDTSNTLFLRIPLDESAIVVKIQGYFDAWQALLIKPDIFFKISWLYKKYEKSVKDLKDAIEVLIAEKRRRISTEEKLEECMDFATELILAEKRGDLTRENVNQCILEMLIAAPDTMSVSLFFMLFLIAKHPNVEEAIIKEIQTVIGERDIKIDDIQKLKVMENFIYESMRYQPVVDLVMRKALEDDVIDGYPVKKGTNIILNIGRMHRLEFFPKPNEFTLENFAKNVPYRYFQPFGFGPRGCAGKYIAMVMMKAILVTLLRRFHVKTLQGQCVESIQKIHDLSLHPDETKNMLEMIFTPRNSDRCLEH
Experiment [13] is described as follows: qHTS assay for identifying genotoxic compounds that show differential cytotoxicity against isogenic chicken DT40 cell lines with known DNA damage response pathways - Rev3 mutant cell line (AID 743014). Note: nearly all actives have a fitted effect of over 55% in size. Note: potency is the fitted concentration of half-maximal effect.
Experiment [14] in a line: qHTS assay to identify small molecule antagonists of the thyroid receptor (TR) signaling pathway - cell viability counter screen (AID 743064). Note: nearly all actives have a fitted effect of over 50% in size. Note: potency is the fitted concentration of half-maximal effect. The essentials:
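Same-well viability check: GH3.TRE-Luc cells stimulated with 1 nM T3 alongside test compound for 23.5 h, followed by CellTiter-Fluor fluorescence.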

The target of experiment [15] is Estrogen receptor (Homo sapiens) (UniProt P03372). In words: qHTS assay to identify small molecule agonists of the estrogen receptor alpha (ER-alpha) signaling pathway (AID 743075; calls by dose curve;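 note: HEK293 GripTite cells with ER-alpha and UAS-driven beta-lactamase reporter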).
Sequence of Estrogen receptor (Homo sapiens) (P03372 whole entry, looked up): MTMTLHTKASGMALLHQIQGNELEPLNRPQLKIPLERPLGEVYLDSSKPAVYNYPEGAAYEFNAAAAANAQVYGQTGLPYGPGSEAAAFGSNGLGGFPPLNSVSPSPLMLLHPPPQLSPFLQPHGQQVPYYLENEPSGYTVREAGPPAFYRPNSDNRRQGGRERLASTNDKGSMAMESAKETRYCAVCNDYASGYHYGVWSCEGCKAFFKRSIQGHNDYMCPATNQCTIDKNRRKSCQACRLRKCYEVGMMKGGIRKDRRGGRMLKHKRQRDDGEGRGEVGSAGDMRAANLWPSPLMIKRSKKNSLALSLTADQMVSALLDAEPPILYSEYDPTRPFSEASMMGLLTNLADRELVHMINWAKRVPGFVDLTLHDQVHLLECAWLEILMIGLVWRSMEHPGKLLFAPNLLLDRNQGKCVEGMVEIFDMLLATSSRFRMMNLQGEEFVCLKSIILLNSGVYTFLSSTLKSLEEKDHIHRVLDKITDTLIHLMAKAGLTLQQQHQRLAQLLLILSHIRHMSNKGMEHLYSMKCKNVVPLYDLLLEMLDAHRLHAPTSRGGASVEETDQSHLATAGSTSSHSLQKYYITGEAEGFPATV
The target is the same in experiment [16]. In words: qHTS assay to identify small molecule agonists of the estrogen receptor alpha (ER-alpha) signaling pathway using the BG1 cell line (AID 743079). Note: nearly all actives have a fitted effect of over 20% in size.
The nature of experiment [17]: qHTS assay to identify small molecule antagonists of the estrogen receptor alpha (ER-alpha) signaling pathway using the BG1 cell line (AID 743080; calls by dose curve;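 note: BG1 cells stimulated with 17beta-estradiol alongside compound; nearly all actives have a fitted effect of over 25% in size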; note: potency is the fitted concentration of half-maximal effect). The essentials: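 Readout is ONE-Glo luminescence, taken 30 min at room temperature after reagent addition, preceded by a CellTiter-Fluor viability read; BG1-Luc-4E2 cells had received compound and 17beta-estradiol for 21.5 h at 37 C.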

Experiment [18] has as its target Estrogen receptor (Homo sapiens) (UniProt P03372). Nature of the experiment: qHTS assay to identify small molecule antagonists of the estrogen receptor alpha (ER-alpha) signaling pathway (AID 743069; active = well fitted curve in the direction sought with a large enough effect in the signal ratio in the repeat runs, not every such curve was filed as active; the % refers to the signal ratio). The essentials:
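Antagonist mode: compounds in DMSO were co-added with 17beta-estradiol to ER-alpha-bla HEK293 cells (2% charcoal-stripped serum) and left 18 h at 37C. Reporter inhibition was measured as FRET fluorescence after 2 h LiveBLAzer substrate at room temperature.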

Each structure is given as a SMILES string. Results filed as inconclusive are left out. Active and inactive are the calls of the source. Unless noted, calls come from the whole dose curve; as a rule, active = well fitted curve in the direction sought with a large enough effect in the repeat runs; inconclusive = weak or mixed curves; inactive = no such curve, though single readings can be large; an effect the other way counts as inactive or inconclusive.

With `C[C@@H]1O[C@@H](OC[C@H]2O[C@@H](Oc3c(-c4ccc(OCCO)c(OCCO)c4)oc4cc(OCCO)cc(O)c4c3=O)[C@H](O)[C@@H](O)[C@@H]2O)[C@H](O)[C@H](O)[C@H]1O`, the Potency result in experiment [1], in experiment [2], in experiment [3], in experiment [4], in experiment [5] and in experiment [6] was “inactive” in each case. Further, the Potency entry in [7], in [8], in [9], in experiment [10], in [11] and in experiment [12] was “inactive” in each case. Besides, the Potency entry in the experiment with Aromatase (Homo sapiens) was “inactive”.
Turning to `CNCCC=C1c2ccccc2CCc2ccccc21`, the Potency is 6.68 µM (active) in experiment [1]; 11.9 µM (active) in experiment [13]; 11.9 µM (active) in experiment [2]; 11.9 µM (active) in [14]; 10.6 µM (active) in experiment [9]. Further, the Potency result in experiment [15], in [16], in experiment [17] and in experiment [12] was “inactive” throughout.
`Cc1ccc(C(C)(C)c2ccc(C)cc2)cc1`: the Potency result in experiment [1], in experiment [13], in [3], in experiment [7], in experiment [9] and in experiment [10] was “inactive” throughout. The Potency result in experiment [18], in experiment [11], in experiment [15], in experiment [16], in experiment [17] and in [12] was “inactive” throughout. Further, the Potency entry with Aromatase (Homo sapiens) was “inactive”.
Regarding `c1ccc2occc2c1`, the Potency entry in [7], in experiment [9], in [10], in experiment [18], in experiment [15] and in experiment [16] was “inactive” throughout. Moreover, the Potency result in [17] and in experiment [12] was “inactive” each time. Also, in the experiment with Aromatase (Homo sapiens), the Potency was 68.6 µM (active).
As for `CC[C@H]1OC(=O)C[C@@H](O)[C@H](C)[C@@H](O[C@@H]2O[C@H](C)[C@@H](O)[C@H](N(C)C)[C@H]2O)[C@@H](CCN2C[C@H](C)C[C@H](C)C2)C[C@@H](C)C(=O)/C=C/C(C)=C/[C@@H]1CO[C@@H]1O[C@H](C)[C@@H](O)[C@@H](OC)[C@H]1OC`, the Potency result in experiment [1], in experiment [4], in experiment [5], in experiment [7], in experiment [8] and in experiment [14] was “inactive” each time. The Potency entry in experiment [9], in experiment [10], in experiment [18], in experiment [11], in experiment [15] and in [16] was “inactive” in each case. Further, the Potency entry (in experiment [17]; in [12]; with Aromatase (Homo sapiens)) was “inactive” throughout.
Take `N[C@H](C(=O)O)[C@@H]1CC(Cl)=NO1`: the Potency in experiment [1] is 2.66 µM (active); in experiment [13] it was 2.66 µM (active); in [2] it was 2.98 µM (active); in experiment [14], 5.96 µM (active); in experiment [9], 2.98 µM (active). For the same molecule, the Potency entry in experiment [7], in experiment [10], in experiment [11], in experiment [15], in experiment [16] and in experiment [17] was “inactive” in each case. Besides, in experiment [12], the Potency result was “inactive”.
`Clc1nc(C(Cl)(Cl)Cl)c(Cl)c(Cl)c1Cl`: the Potency in experiment [1] was 21.7 µM (active); in experiment [13] it was 19.3 µM (active); in experiment [2], 27.3 µM (active); in experiment [14], 21.7 µM (active); in experiment [9], 17.2 µM (active). The Potency result in [10], in experiment [11], in experiment [15] and in [12] was “inactive” in each case.
Turning to `CCCCCCCC1CCC(=O)O1` (configuration not stated), the Potency entry in experiment [9] and in [10] was “inactive” each time.
Take `CC1=C(/C=C/C(C)=C/C=C/C(C)=C\C(=O)O)C(C)(C)CCC1`: the Potency in experiment [1] is 61.3 µM (active); in experiment [13], 61.3 µM (active); in experiment [2], 68.8 µM (active); in experiment [9], 68.8 µM (active); in [17] it was 0.244 µM (active). The Potency entry (in experiment [7]; in the experiment with Aromatase (Homo sapiens)) was “inactive” throughout.
Consider `CCCCC/C=C\C=C\C(=O)OCC`, for which the Potency is 12.7 µM (active) in [1]; 16 µM (active) in experiment [13]; 12.7 µM (active) in experiment [2]; 31.9 µM (active) in [14]; 28.4 µM (active) in experiment [9]. Further, the Potency result in experiment [11], in experiment [15], in experiment [16] and in experiment [12] was “inactive” each time.
Turning to `CCOC(=O)Cc1ccc(-c2ccccc2)cc1`, the Potency result in experiment [13], in experiment [2], in [7], in experiment [14], in experiment [9] and in experiment [10] was “inactive” each time. The Potency result in [18], in experiment [11], in experiment [15], in [16], in experiment [17] and in experiment [12] was “inactive” each time. The Potency entry with Aromatase (Homo sapiens) was “inactive”.
As to `CC[C@H](C)C(=O)O[C@H]1CCC=C2C=C[C@H](C)[C@H](CC[C@@H]3C[C@@H](O)CC(=O)O3)[C@H]21`, the Potency in experiment [1] is 2.98 µM (active); in [13] it was 2.37 µM (active); in experiment [2], 11.9 µM (active). For the same molecule, the Potency entry in experiment [5], in [6], in [7], in experiment [8], in experiment [10] and in [11] was “inactive” throughout. Moreover, the Potency entry in experiment [15], in [16] and in experiment [12] was “inactive” each time.
Consider `CCN(CC)C(=O)[C@]1(c2ccccc2)C[C@@H]1CN`, for which the Potency entry in [1], in experiment [2], in [7], in experiment [14], in [9] and in [10] was “inactive” throughout. Further, the Potency result in experiment [11] and in [12] was “inactive” each time.
On to `CCCC(=O)c1cc(O)c(O)cc1O`, for which the Potency in experiment [1] is 24.3 µM (active); in [13], 29.8 µM (active); in experiment [2] it was 45 µM (active); in [9], 61.1 µM (active); in [12], 61.1 µM (active). Further, the Potency entry in [6], in experiment [8], in [10], in experiment [18], in experiment [15] and in experiment [16] was “inactive” in each case. Besides, in experiment [17], the Potency entry was “inactive”.
In the case of `CC1CCCCN1CCCOC(=O)c1ccccc1` (configuration not stated), the Potency entry in experiment [3], in experiment [7], in [14], in [9], in [10] and in [11] was “inactive” in each case. Further, the Potency entry (in experiment [12]; with Aromatase (Homo sapiens)) was “inactive” each time.
On to `CC(=O)N(C)C`, for which, in [9], the Potency entry was “inactive”.
